# Values joined by “and” are separate entries in the source; they are usually repeats but may differ in a detail not shown here. Identical values can stand only once. Records with an inconclusive call do not appear. A call without a number means that no potency is given here. More than one record can exist for a structure, and the calls need not agree. Active and inactive are the calls of the source. Unless noted, the call rests on the fitted dose curve.
# What was measured:
# [1] = qHTS assay to identify small molecule antagonists of the sonic hedgehog signaling (Shh) pathway (AID 1259369); further: nearly all actives have a fitted effect of over 45% in size; further: potency means the concentration at half of the fitted maximal effect
# Procedure, shortened: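 Gli1 transcriptional reporter (firefly Luc) in NIH/3T3 background, conditioned-medium activated. 24hr exposure, luminescence endpoint.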
# [2] = biological target: Estrogen receptor beta (Homo sapiens) (UniProt Q92731); test: qHTS assay to identify small molecule agonists of the estrogen receptor beta (ER-beta) signaling pathway (AID 1259377; active means well fitted activation curve with a large enough effect in the signal ratio in the repeat runs, not every such curve was filed as active; the % refers to the signal ratio)
# Sequence of Estrogen receptor beta (Homo sapiens) (Q92731 whole entry, looked up): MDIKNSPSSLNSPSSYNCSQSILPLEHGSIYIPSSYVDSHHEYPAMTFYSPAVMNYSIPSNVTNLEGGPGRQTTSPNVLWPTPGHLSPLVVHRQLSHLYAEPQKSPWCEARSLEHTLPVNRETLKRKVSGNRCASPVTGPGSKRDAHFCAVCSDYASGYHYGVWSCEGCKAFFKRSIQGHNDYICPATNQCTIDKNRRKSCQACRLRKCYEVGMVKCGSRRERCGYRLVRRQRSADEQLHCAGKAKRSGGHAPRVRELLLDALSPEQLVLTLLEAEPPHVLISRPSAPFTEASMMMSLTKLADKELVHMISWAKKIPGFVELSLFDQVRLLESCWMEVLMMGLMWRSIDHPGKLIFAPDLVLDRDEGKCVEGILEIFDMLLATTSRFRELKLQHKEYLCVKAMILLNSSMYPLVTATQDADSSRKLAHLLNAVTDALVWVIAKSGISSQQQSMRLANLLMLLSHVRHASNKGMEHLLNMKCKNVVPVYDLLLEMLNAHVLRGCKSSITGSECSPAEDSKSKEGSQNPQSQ
# Procedure, shortened: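 HEK293T ER-beta-UAS-bla; 2% charcoal-stripped FBS; cells pre-incubated 6 hr, compound 16 hr, 37C/5% CO2; LiveBLAzer B/G FRET substrate 2 h RT; fluorescence intensity read.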
# [3] = qHTS assay to identify small molecule agonists of the androgen receptor (AR) signaling pathway in the presence of an antagonist - cell viability counter screen (AID 1259379; active means well fitted curve in the direction sought with a large enough effect in the repeat runs; an effect the other way counts as inactive or inconclusive; further: nearly all actives have a fitted effect of over 25% in size; further: potency means the concentration at half of the fitted maximal effect)
# Procedure, shortened: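 Counter screen for cell viability run in parallel with the AR agonist-mode luciferase assay. MDA-kb2 cells were co-treated with nilutamide (3.0uM final) and compounds, then incubated 16 hr at 37C, and CellTiter-Fluor fluorescence was measured.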
# [4] = qHTS assay to identify small molecule agonists of the estrogen receptor beta (ER-beta) signaling pathway - cell viability counter screen (AID 1259380; active means well fitted curve in the direction sought with a large enough effect in the repeat runs; an effect the other way counts as inactive or inconclusive; further: nearly all actives have a fitted effect of over 30% in size; further: potency means the concentration at half of the fitted maximal effect)
# Procedure, shortened: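 In this qHTS counter screen, HEK293T cells carrying an ER-beta/UAS beta-lactamase reporter, grown in 2% charcoal-stripped FBS, received compound for 16 hr; ATP-based CellTiter-Glo luminescence was then read after 30 min at room temperature.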
# [5] = qHTS assay to identify small molecule antagonists of the estrogen receptor beta (ER-beta) signaling pathway - cell viability counter screen (AID 1259382; active means well fitted curve in the direction sought with a large enough effect in the repeat runs; an effect the other way counts as inactive or inconclusive; further: nearly all actives have a fitted effect of over 55% in size; further: potency means the concentration at half of the fitted maximal effect)
# Procedure, shortened: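 HEK293T ER-beta-UAS-bla, 2% charcoal-stripped FBS; compounds + 1nM E2 16 hr 37C; CellTiter-Glo luminescence, 30 min RT.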
# [6] = biological target: Estrogen receptor (Homo sapiens) (UniProt P03372); test: qHTS assay to identify small molecule agonists of the estrogen receptor alpha (ER-alpha) signaling pathway in the presence of an antagonist (AID 1259383); further: nearly all actives have a fitted effect of over 15% in size; further: potency means the concentration at half of the fitted maximal effect; on activation: top concentration of the series differs between compounds
# Sequence of Estrogen receptor (Homo sapiens) (P03372 whole entry, looked up): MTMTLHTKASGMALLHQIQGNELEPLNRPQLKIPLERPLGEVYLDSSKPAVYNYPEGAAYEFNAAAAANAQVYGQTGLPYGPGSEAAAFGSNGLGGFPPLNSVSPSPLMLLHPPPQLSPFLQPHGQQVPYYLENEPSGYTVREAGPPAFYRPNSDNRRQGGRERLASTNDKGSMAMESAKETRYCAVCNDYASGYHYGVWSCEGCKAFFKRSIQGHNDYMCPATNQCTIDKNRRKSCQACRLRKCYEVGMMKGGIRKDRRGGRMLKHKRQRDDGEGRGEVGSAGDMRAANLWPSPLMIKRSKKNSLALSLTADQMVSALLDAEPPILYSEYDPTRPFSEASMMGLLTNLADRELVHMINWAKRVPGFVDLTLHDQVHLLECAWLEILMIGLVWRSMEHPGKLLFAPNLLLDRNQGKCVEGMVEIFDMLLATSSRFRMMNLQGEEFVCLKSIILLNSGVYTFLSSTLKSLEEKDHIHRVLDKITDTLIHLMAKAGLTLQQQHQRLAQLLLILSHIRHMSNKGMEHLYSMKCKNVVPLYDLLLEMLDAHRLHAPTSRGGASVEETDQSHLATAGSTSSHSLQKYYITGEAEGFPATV
# Procedure, shortened: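 ER-alpha agonism measured under antagonist challenge: 10.0nM ICI-182,780 (final) plus compound, 15 concentrations, 22hr, VM7Luc4E2 ERE-luciferase cells. Read by luminescence.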
# [7] = qHTS assay to identify small molecule agonists or antagonists of the thyroid stimulating hormone receptor (TSHR) signaling pathway - wild type cell line counter screen (AID 1259384)
# Procedure, shortened: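 Wild-type Hek293 cells, 800/well, 18 h at 37C, then compound with Ro20-1724 for 30 min RT. cAMP by HTRF (cAMP-d2/anti-cAMP cryptate), 1 h RT, fluorescence read. 15 concentrations, triplicates.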
# [8] = biological target: Thyrotropin receptor (Homo sapiens) (UniProt P16473); test: qHTS assay to identify small molecule antagonists of the thyroid stimulating hormone receptor (TSHR) signaling pathway (AID 1259385); further: nearly all actives have a fitted effect of over 20% in size; further: potency means the concentration at half of the fitted maximal effect
# Sequence of Thyrotropin receptor (Homo sapiens) (P16473 whole entry, looked up): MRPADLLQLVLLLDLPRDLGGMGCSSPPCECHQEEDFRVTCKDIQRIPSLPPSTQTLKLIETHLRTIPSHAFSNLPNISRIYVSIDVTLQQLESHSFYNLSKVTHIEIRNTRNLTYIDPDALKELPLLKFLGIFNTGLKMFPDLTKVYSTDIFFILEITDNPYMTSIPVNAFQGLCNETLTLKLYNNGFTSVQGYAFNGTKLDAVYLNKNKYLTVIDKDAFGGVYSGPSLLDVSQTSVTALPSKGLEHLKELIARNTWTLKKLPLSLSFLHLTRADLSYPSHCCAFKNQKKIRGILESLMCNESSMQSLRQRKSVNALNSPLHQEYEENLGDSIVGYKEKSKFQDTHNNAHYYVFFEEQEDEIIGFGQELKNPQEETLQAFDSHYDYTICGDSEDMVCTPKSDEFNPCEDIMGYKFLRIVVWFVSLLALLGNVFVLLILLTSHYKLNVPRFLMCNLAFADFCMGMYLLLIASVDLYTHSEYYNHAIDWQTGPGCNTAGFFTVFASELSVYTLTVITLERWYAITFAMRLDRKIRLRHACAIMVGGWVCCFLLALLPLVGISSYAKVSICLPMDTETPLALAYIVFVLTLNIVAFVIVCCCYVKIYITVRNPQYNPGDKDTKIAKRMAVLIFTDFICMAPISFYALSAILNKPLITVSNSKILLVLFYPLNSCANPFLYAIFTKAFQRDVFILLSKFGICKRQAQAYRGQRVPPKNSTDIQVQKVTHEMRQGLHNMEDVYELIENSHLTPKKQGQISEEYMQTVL
# Procedure, shortened: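 TSHR-HEK293 cells (800/well) plated 18 h, then compounds with Ro20-1724 and TSH at 1.5 ng/mL final, 30 min at room temperature. cAMP quantified by HTRF (cAMP-d2/anti-cAMP-cryptate, 1 h); 15 concentrations in triplicate.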
# [9] = biological target: Androgen receptor (Homo sapiens) (UniProt P10275); test: qHTS assay to identify small molecule agonists of the androgen receptor (AR) signaling pathway in the presence of an antagonist (AID 1259381); further: nearly all actives have a fitted effect of over 15% in size
# Sequence of Androgen receptor (Homo sapiens) (P10275 whole entry, looked up): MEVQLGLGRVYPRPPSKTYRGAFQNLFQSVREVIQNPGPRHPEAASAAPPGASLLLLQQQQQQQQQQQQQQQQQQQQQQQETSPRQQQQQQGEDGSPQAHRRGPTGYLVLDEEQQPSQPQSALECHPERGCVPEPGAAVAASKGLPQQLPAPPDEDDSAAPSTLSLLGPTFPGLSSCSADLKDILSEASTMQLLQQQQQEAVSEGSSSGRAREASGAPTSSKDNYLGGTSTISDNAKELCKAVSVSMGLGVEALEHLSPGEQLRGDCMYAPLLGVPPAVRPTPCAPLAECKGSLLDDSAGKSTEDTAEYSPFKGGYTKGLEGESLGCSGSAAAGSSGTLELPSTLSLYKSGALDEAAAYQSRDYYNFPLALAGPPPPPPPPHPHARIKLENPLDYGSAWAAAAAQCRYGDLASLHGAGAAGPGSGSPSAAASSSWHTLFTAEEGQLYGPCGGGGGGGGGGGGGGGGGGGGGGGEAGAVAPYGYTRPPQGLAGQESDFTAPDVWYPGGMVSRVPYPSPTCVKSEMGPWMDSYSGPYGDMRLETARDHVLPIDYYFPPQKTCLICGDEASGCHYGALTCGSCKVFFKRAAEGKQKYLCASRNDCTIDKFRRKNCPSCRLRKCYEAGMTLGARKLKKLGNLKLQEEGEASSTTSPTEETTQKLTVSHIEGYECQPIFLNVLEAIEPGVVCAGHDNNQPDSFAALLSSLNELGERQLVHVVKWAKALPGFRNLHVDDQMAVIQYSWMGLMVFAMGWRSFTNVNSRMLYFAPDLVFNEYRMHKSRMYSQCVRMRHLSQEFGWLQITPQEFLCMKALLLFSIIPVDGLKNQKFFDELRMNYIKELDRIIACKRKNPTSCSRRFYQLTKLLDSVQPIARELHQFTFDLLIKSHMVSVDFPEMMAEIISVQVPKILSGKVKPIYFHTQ
# Procedure, shortened: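 AR antagonist background: nilutamide 3.0uM final. Cell line: MDA-kb2, MMTV-driven luciferase, responsive to both AR and GR. Exposure 16hr, 37C, no CO2; ONE-Glo luminescence.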
# [10] = biological target: Estrogen receptor beta (Homo sapiens) (UniProt Q92731); test: qHTS assay to identify small molecule antagonists of the estrogen receptor beta (ER-beta) signaling pathway (AID 1259378; active means well fitted inhibition curve with a large enough effect in the signal ratio in the repeat runs, not every such curve was filed as active; the % refers to the signal ratio; further: potency means the concentration at half of the fitted maximal effect)
# Procedure, shortened: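 ER-beta-UAS-bla HEK293T cells in 2% charcoal-stripped FBS medium treated with compound plus 1nM final 17-beta-estradiol for 16 hr at 37C. Beta-lactamase reporter read by FRET substrate fluorescence after 2 hours at room temperature.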
Compound,Potency [1],outcome [2],Potency [3],Potency [4],Potency [5],Potency [6],Potency [7],Potency [8],Potency [9],Potency [10]
CCCOC(=O)c1cc(O)c(O)c(O)c1,12.1 µM (active),inactive,inactive,inactive,inactive,inactive,inactive,inactive,–,–
Cc1cc(C2(c3cc(C)c(O)cc3C)OS(=O)(=O)c3ccccc32)c(C)cc1O,inactive,–,54.5 µM (active) and 27.3 µM (active),inactive,inactive,43.3 µM (active) and inactive,inactive,inactive,–,–
CCCC(=O)c1ccccc1,inactive,–,inactive,inactive,inactive,–,inactive,inactive,inactive,–
Cc1occc(=O)c1OC(=O)C(C)C,inactive,inactive,inactive,inactive,inactive,–,inactive,inactive,–,–
Cc1ccc(-c2cc(C(F)(F)F)nn2-c2ccc(S(N)(=O)=O)cc2)cc1,21.6 µM (active) and 13.7 µM (active) and inactive,–,inactive,60.9 µM (active) and 34.4 µM (active) and inactive,61.1 µM (active) and inactive,inactive,inactive,inactive,inactive,–
COc1ccc(CCN2CCC(Nc3nc4ccccc4n3Cc3ccc(F)cc3)CC2)cc1,625 nM (active) and 3.35 µM (active),–,17.6 µM (active) and 21.1 µM (active),9.9 µM (active) and 23.7 µM (active),9.9 µM (active) and 21.1 µM (active),–,inactive,31.3 µM (active) and inactive,–,–
NCCCCCC(=O)O,inactive,–,inactive,inactive,inactive,inactive,inactive,inactive,–,–
OCCOCCN1CCN(C(c2ccccc2)c2ccc(Cl)cc2)CC1 (stereo not given),7.59 µM (active) and inactive,–,53.8 µM (active) and inactive,30.2 µM (active),26.9 µM (active),–,inactive,inactive,–,–
O=C(O)c1cccc(C(=O)O)c1,inactive,–,inactive,inactive,inactive,inactive,inactive,inactive,–,–
CC(C)CCCCCCc1ccc(O)cc1,24.8 µM (active) and inactive,inactive,27.8 µM (active) and inactive,3.92 µM (active) and 61.1 µM (active),5.54 µM (active) and inactive,15.6 µM (active) and 27.3 µM (active),–,–,–,–
CCc1ccc(C(c2ccc(CC)cc2)C(Cl)Cl)cc1,inactive,–,inactive,inactive,inactive,inactive,inactive,inactive,inactive,–
Cc1c(O)cccc1C(=O)N[C@@H](CSc1ccccc1)[C@H](O)CN1C[C@H]2CCCC[C@H]2C[C@H]1C(=O)NC(C)(C)C,8.41 µM (active) and 29.8 µM (active),–,53 µM (active) and 23.7 µM (active),23.7 µM (active) and 18.8 µM (active),16.8 µM (active) and 23.7 µM (active),–,inactive,inactive,inactive,–
CCN(CC)CCOc1ccc(/C(=C(\Cl)c2ccccc2)c2ccccc2)cc1,17.6 µM (active),–,44.2 µM (active) and 29.8 µM (active),49.6 µM (active) and 29.8 µM (active),44.2 µM (active) and 29.8 µM (active),–,inactive,29.8 µM (active),inactive,0.266 µM (active)
CC1=CC(=O)c2ccccc2C1=O,24.3 µM (active) and 16.8 µM (active),–,43.3 µM (active),24.3 µM (active) and 26.6 µM (active),24.3 µM (active),inactive,–,–,inactive,–
NC(N)=NC(=O)Cc1c(Cl)cccc1Cl,inactive,–,–,inactive,inactive,–,inactive,inactive,–,–
CC(=O)CC(=O)Nc1ccc2[nH]c(=O)[nH]c2c1,inactive,–,–,inactive,inactive,inactive,inactive,inactive,–,–
CC(C)(C)c1ccccc1,–,inactive,inactive,inactive,inactive,–,inactive,inactive,–,inactive
C=C(C)C(=O)O,–,inactive,inactive,inactive,inactive,inactive,–,–,–,inactive
O=C(O)c1cc(Cl)cc(Cl)c1,–,inactive,inactive,inactive,inactive,inactive,inactive,inactive,–,inactive
Cc1cccc2n[nH]nc12,inactive,–,–,inactive,inactive,–,inactive,inactive,–,–
C#CC(C)(CC)OC(=O)c1ccccc1C(=O)O (stereo not given),–,inactive,inactive,inactive,inactive,inactive,inactive,–,inactive,inactive
CN1C(=O)c2ccc([N+](=O)[O-])cc2C1=O,–,inactive,–,inactive,inactive,inactive,inactive,inactive,inactive,inactive
CCN(CC)C(=O)Nc1ccc(OCC(O)CNC(C)(C)C)c(C(C)=O)c1 (stereo not given),–,inactive,inactive,inactive,inactive,inactive,inactive,inactive,inactive,inactive
